Hits are enriched below; roughly 2.7% of the tested compounds scored in any of these assays.
TGFb inhibitor: blocks TGF-b signaling; Potency, µM (top dose mostly 46.1 µM), inactives show top-dose activity, negative = inhibition, most hits filed as inhibitors; HepG2 CAGA-GFP TGF-b/SMAD3 reporter, GFP fluorescence, 18 h; TGF-beta stimulated, 500 pg/mL final; AID 588855; hit rate 1.2% among 410,000; further: on the % scale 0 is the no-effect control and ±100 the full control effect; nearly all actives have a fitted effect of over 65% in size
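Using HEPG2 CAGA-GFP reporter cells at 1000 cells/well, we pinned test compounds, stimulated with recombinant TGF-beta (500 pg/mL final) and measured total well GFP after 18 h.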
ATXN2 expr inh: inhibitors of ATXN2 expression. Potency, µM (titrated, usually from 57 µM), for the others: at the top dose activity change, negative = inhibition, actives largely listed as inhibitors. AID 1745845. hit rate 0.72% among 360,000. HEK-293 ATXN2-luciferase reporter, luminescence, 24 h; further: on the % scale 0 is the no-effect control and ±100 the full control effect; nearly all actives have a fitted effect of over 55% in size
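qHTS (up to 57 uM final) was run with 24 h compound exposure of reporter cells at 37 °C. Each well was multiplexed: SteadyGlo luminescence measured ATXN2-luciferase expression after a fluorogenic Gly-Phe-AFC viability readout (25 uM final).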
ALOX12 inh: blocks human arachidonate 12S-lipoxygenase; P18054; purified 12hLO, xylenol orange hydroperoxide absorbance; Potency, µM (titrated, usually from 108 µM), for inactives: at the top dose activity change, negative = inhibition, most hits filed as inhibitors; hit rate 1.1% among 580,000; AID 1671190; further: on the % scale 0 is the no-effect control and ±100 the full control effect
Target sequence (P18054 whole entry, looked up): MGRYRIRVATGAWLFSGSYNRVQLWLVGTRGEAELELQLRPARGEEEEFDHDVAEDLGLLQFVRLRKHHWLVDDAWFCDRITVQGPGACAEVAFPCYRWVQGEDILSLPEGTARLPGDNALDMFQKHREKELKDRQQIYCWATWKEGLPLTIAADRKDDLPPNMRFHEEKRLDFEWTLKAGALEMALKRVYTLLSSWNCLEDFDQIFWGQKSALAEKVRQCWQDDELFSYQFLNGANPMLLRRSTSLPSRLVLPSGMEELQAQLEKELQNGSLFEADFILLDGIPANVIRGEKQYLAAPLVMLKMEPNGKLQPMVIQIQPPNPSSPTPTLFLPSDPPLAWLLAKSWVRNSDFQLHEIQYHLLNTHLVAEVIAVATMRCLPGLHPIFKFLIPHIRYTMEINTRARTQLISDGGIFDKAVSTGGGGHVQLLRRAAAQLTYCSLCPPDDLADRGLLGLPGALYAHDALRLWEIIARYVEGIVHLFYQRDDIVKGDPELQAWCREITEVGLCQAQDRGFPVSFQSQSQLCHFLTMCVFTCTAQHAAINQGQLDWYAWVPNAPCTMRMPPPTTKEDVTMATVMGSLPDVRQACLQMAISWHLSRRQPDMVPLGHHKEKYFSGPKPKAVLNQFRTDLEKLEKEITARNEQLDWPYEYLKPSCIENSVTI
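Purified human 12hLO (150 nM final) in 25 mM Hepes, 0.01% Triton X-100, pH 7.0 was preincubated 15 min at room temperature with compound. Then 40 uM arachidonic acid was added, 30 min. Hydroperoxide was read by Fe-XO absorbance ratio 573/405 nm.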
S2 tox: viability counter-screen for ATXN expression inhibitors | hit rate 0.49% among 400,000 | Potency, µM (doses to about 56.7 µM), actives largely listed as cytotoxic | AID 651635 | S2 cells (HEK-293 line with an ATXN2-luciferase reporter) viability, CellTiter-Fluor protease fluorescence, 24 h; further: nearly all actives have a fitted effect of over 40% in size
HepG2 tox: counter-screen for TGF-b inhibitors: cytotoxicity in HepG2 cells. hit rate 0.76% among 410,000. HepG2 CAGA-GFP viability, ATP luminescence, 18 h. Potency, µM (top dose mostly 46.1 µM), without a hit: top-dose activity change, negative = cytotoxicity, usual class: cytotoxic. AID 588856
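HepG2 CAGA-GFP cells (1000/well, DMEM with 1% FBS) received compound, then TGF-beta at 500 pg/mL final, and were incubated 18 hours at 37 degrees C. Viability was read by CellTiter-Glo luminescence. Media-only wells were set as complete cell-killing and DMSO as no toxicity.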
The depositor's hits bear a star; i = inactive; u = inconclusive; x = no result shown; [ ] = dose if it differs, or a comment. The call rests on the fitted dose curve; in most records, active means well fitted curve in the direction sought with a large enough effect; inconclusive means small, poorly fitted or top-dose-only effect, or another doubt; inactive means no such curve, though single readings can be large; an effect the other way counts as inactive or inconclusive. Potency means the concentration at half of the fitted maximal effect.

SMILES	TGFb inhibitor	ATXN2 expr inh	ALOX12 inh	S2 tox	HepG2 tox
N#CCCn1c(-c2ccccc2)cc2ccccc21	x	x	-24.7%	x	x
O=C(CSc1nc2ccccc2c(=O)[nH]1)Nc1ccc([N+](=O)[O-])cc1	-14.3%	-17.0%	-19.8%	i	-61.9%
COc1ccccc1NC(=O)c1c(C)cc(C)nc1SCC(=O)Nc1ccc(C)c(C)c1	-0.2%	x	1.0%	x	-8.5%
Cc1c(Cl)cccc1N1CC(c2nc3ccccc3n2C(C)C)CC1=O (stereo not given)	x	x	-16.3%	x	x
Cc1oc(-c2ccc3c(c2)OCCO3)cc1C(=O)O	4.5%	7.08µM*	21.5%	u	-56.9%
CC(C)(C)NC(=S)N/N=C\c1ccc(-c2ccc([N+](=O)[O-])cc2)o1	6.5%	1.7%	44.7µM*	x	17.9%
COc1ccc(C2(C)N(O)C(C)C(c3cccs3)=[N+]2[O-])cc1 (stereo not given)	x	x	-4.6%	x	x
CCN=c1scc(-c2cccs2)n1/N=C/c1cc(OC)ccc1O	12.6µM*	24.3%	-13.5%	i	-42.7%
Cc1cccc(NC(=O)COc2ccc3c(=O)c(Oc4ccccc4)c(C)oc3c2)n1	x	x	-5.2%	x	x
O=C(Cc1cccs1)Nc1nnc(CCc2ccccc2)s1	-11.1%	0.9%	-6.9%	i	-14.6%
C=CCNC(=S)N/N=C/c1ccc(-c2cc(Cl)ccc2Cl)o1	-7.8%	u	236.8%	i	-8.7%
CC(C)N=c1scc(-c2cccs2)n1/N=C/c1ccc(O)c(O)c1O	2.8%	u	14.1µM*	u	-31.0%
C#CCOCCOCCOCCNc1nc(N2CCN(C(=O)CCCCCCCCCCNC(=O)[C@H](CCCCN)n3cc(CCCC(=O)O)nn3)CC2)nc(N2CCN(C(=O)CCCCCCCCCCNC(=O)[C@@H]([C@H](C)O)n3cc(C)nn3)CC2)n1	11.2µM*	3.3%	x	i	-2.8%
Cc1ccc(C(C)(C)C)cc1S(=O)(=O)Nc1cccc(C(=O)N2CCN(c3ccccn3)CC2)c1	28.2µM*	8.4%	-14.8%	i	-30.7%
O=C(CCl)N(c1ccccc1)C1CCS(=O)(=O)C1 (stereo not given)	u	u	5.4%	x	12.6µM*
COc1ccc(-c2cn[nH]c2-c2ccc(OCc3ccccc3F)cc2O)cc1OC	15.8µM*	u	u	u	-87.9%
COc1ccc(NS(=O)(=O)c2ccc(N3CCCC3)c(NC(=S)Nc3ccc(SC(F)F)cc3)c2)cc1	-19.7%	-6.5%	25.1µM*	i	5.5%
CC(C)CNC(=O)C(C)Sc1cc(C(=O)NC2CC2)c2ccccc2n1 (stereo not given)	x	x	-2.4%	x	x
CCN(CC)C(=O)C1=C(C)N(Cc2ccc(C(C)(C)C)cc2)C(=O)C(CC(=O)NCC2CCCCC2)C1 (stereo not given)	u	u	u	28.2µM*	-40.2%
S=C(NCc1ccco1)Nc1ccc(Oc2ccccc2)cc1	u	x	44.7µM*	i	-26.7%
O=c1[nH]cccc1NS(=O)(=O)c1ccccc1Cl	x	x	35.5µM*	x	x
CS(=O)(=O)c1ccc(C(=O)NCCN2C(=O)S/C(=C\c3cccnc3)C2=O)cc1[N+](=O)[O-]	14.1µM*	x	0.0%	x	-142.1%
CC(C(=O)Nc1ccc(OC(F)(F)F)cc1)N1CCN(c2ccc([N+](=O)[O-])c3cnccc23)CC1 (stereo not given)	x	x	6.6%	x	x
COc1ccc(/C=C/C2=CC(C)(C)NC(=S)N2)cc1OC	-19.7%	-23.4%	u	i	-16.9%
Brc1ccoc1-c1nc(-c2ccccc2)no1	x	x	52.5%	x	x
SMILES	TGFb inhibitor	ATXN2 expr inh	ALOX12 inh	S2 tox	HepG2 tox
CC[n+]1c(/C=C/c2ccc(N(C)C)cc2)ccc2ccccc21	3.55µM*	u	u	x	-60.1%
O=C(COc1ccc(Cl)cc1C1CCCCC1)NCCc1nnc2ccccn12	x	x	6.7%	x	x
O=C1ON=C(c2ccccc2)/C1=C/c1ccc(OS(=O)(=O)c2ccccc2)cc1	-6.6%	16.6%	17.8µM*	i	-4.2%
CCNCCC(CCC(C)C)c1ccc2c(c1)OCO2 (stereo not given)	-1.6%	-19.4%	u	i	-23.4%
CC(C)N1CCc2c(sc(NC(=O)c3ccc(S(=O)(=O)N4CCc5ccccc54)cc3)c2C(N)=O)C1	u	u	x	u	12.6µM*
COc1ccc([C@H]2C[C@H](O)[C@@H](n3cc(-c4ccc(F)cc4)nn3)CN2Cc2cccs2)cc1	u	15.8µM*	u	28.2µM*	-103.4%
O=C(CCl)Nc1cc(-c2ccccc2)nn1-c1ccccc1	u	u	u	31.6µM*	-111.2%
O=C1CCN(C(=O)c2ccco2)CCCC(c2nc(-c3ccccc3)no2)CCN1 (stereo not given)	x	x	33.6%	x	x
C[S+](=O)([O-])N1Cc2ccccc2CC2(CCCN2CC2CCCCC2)C1 (stereo not given)	x	x	7.2%[6.33 µM]	x	x
COc1cc(-c2cc3nc(NCc4cccs4)ccn3n2)cc(OC)c1OC	33.0%	u	22.0%	u	-2.1%
Cc1ccc(CNC(=O)c2cc3c(=O)n(Cc4ccco4)ccc3nc2C)cc1	u	x	u	x	-7.3%
CCCC[n+]1c(-c2ccc(Cl)cc2Cl)csc1Nc1ccccc1	-7.2%	22.6%	-19.2%	i	-12.0%
Cc1nc(N/N=C/c2ccc(O)cc2)c2cnn(-c3ccccc3)c2n1	-11.5%	-13.9%	0.1%	u	15.8µM*
O=[N+]([O-])c1ccc(NC(=S)Nc2ccc3c(c2)CCC3)cc1	x	x	39.8µM*	x	x
CCCCNC(=O)/C(=C\c1ccc([N+](=O)[O-])o1)NC(=O)c1ccccc1	u	u	-22.7%	i	-24.6%
Brc1ccc(CSc2nnc(-c3ccco3)o2)cc1	13.4%	71.0%	-24.8%	i	3.7%
CCOC(=O)c1c2c(n(-c3ccc(OC)cc3)c1C)C(=O)C(=O)c1ccccc1-2	u	8.91µM*	x	8.91µM*	3.16µM*
Cc1nc2ccc(Cl)cc2cc1C(=O)N1CCN(Cc2ccc(C(N)=O)cc2)CC1	x	x	-4.9%	x	x
CCCCC1CCC(C(=O)Oc2ccc(C=O)c(O)c2)CC1 (stereo not given)	x	x	-59.7%	x	x
